A selection: hits, their analogues and other compounds. The true share with any hit is near 9.2%.
KDM4E inh: inhibitors of human JMJD2E histone demethylase. 230,000 compounds, 1.6% hits. Potency, µM (doses to about 57.1 µM), hits mostly inhibitors. AID 2147. JMJD2E catalytic domain, FDH-coupled NADH fluorescence (FDH is formaldehyde dehydrogenase). B2RXH2; further: nearly all actives have a fitted effect of over 50% in size
Target sequence (B2RXH2 1-337 limits assumed): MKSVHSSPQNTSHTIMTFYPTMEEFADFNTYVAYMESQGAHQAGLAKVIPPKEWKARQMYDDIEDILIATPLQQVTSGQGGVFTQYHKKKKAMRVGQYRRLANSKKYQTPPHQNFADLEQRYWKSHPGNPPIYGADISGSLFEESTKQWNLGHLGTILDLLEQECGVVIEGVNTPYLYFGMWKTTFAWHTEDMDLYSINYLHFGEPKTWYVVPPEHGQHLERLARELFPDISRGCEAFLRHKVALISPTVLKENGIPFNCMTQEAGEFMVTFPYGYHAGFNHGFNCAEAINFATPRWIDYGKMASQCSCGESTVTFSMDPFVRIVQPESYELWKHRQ
HTT ATP protect: protects HTT-Q103 PC12 cells, measured by ATP; AID 1471; PC12 HTT-Q103 induced, cytoprotection, ATP luminescence, 40 h; 230,000 compounds, 0.14% hits; Potency, µM (series often up to 56.4 µM), hits mostly activators; active means well fitted curve in the direction sought with a large enough effect; inconclusive means small, poorly fitted or top-dose-only effect, or another doubt; inactive means no such curve, though single readings can be large; an effect the other way counts as inactive or inconclusive; further: nearly all actives have a fitted effect of over 45% in size
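Readout: ATPlite luminescence (ATP level). Model: stable PC12, inducible Htt exon1 Q103-GFP. Inducer: tebufenozide, 100 nM final. Compounds: dose series. No G418 in medium.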
HPGD inh: HPGD (human) dehydrogenase inhibition; 150,000 compounds, 4.3% hits; Potency, µM, actives largely listed as inhibitors; purified HPGD, NADH fluorescence kinetic, PGE2 substrate; P15428
Target sequence (P15428 whole entry, looked up): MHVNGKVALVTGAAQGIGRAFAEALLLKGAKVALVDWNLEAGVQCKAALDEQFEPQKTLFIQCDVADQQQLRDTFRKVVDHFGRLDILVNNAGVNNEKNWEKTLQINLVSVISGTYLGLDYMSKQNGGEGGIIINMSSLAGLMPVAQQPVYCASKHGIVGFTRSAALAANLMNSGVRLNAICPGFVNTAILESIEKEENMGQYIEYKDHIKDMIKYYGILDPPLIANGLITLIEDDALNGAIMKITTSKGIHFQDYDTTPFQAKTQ
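20 nM HPGD preincubated 15 min at room temperature with compound in 50 mM Tris-HCl pH 8, 0.01% Tween 20. Started with 1 mM NAD+ and 30 uM prostaglandin E2; NADH fluorescence (360/450 nm) read 5 times over 30-s intervals, last minus first.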
ALDH1A1 inh: inhibitors of human aldehyde dehydrogenase 1A1 | P00352 | Purified ALDH1A1, NADH fluorescence, propionaldehyde substrate | Potency, µM (highest dose often 75.3 µM), most hits filed as inhibitors | 220,000 compounds, 7.3% hits | AID 1030
HttQ103 aggreg: inhibitors of mutant huntingtin aggregate formation in PC12 cells | AID 1688 | Potency, µM (titrated, usually from 46.1 µM), hits mostly inhibitors | PC12 HttQ103-GFP aggregates, Acumen cytometry, 40 h | 220,000 compounds, 1.1% hits; active means well fitted curve in the direction sought with a large enough effect; inconclusive means small, poorly fitted or top-dose-only effect, or another doubt; inactive means no such curve, though single readings can be large; an effect the other way counts as inactive or inconclusive; further: nearly all actives have a fitted effect of over 60% in size
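Huntingtin Q103 exon 1–GFP aggregates in induced PC12 cells (100 nM tebufenozide) were quantified by cytometry from lysates, with compounds dosed in titration.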
LMNA splice mod: modulators of lamin A splicing; HeLa LMNA splicing GFP/RFP minigene ratio, 48 h; Potency, µM (doses to about 46.1 µM), actives largely listed as inhibitors; 200,000 compounds, 0.01% hits; AID 1487; active means well fitted inhibition curve with a large enough effect in the signal ratio, with a control signal flat, not every such curve was filed as active; inconclusive means small, poorly fitted or top-dose-only effect, or effect the other way, or a change in a side signal; the % refers to the signal ratio
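S3 HeLa cells stably expressing lamin A-EGFP splicing minigene plus DsRed2, 600 cells/well, 48 h compound exposure at 37C. Laser-scanning cytometry; analysed as GFP (500-530 nm)/RFP (575-640 nm) total intensity ratio; 0.5% DMSO vehicle.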
Numbers stand for hits; i = inactive; ? = inconclusive; nt = no result shown; ! = not confirmed by another sample; [ ] = another dose, or the depositor's remark. Unless noted, the call rests on the fitted dose curve; in most records, active means well fitted inhibition curve with a large enough effect (not every such curve was filed as active); inconclusive means small, poorly fitted or top-dose-only effect, or another doubt; inactive means no such curve, though single readings can be large or run the other way.

SMILES	KDM4E inh	HTT ATP protect	HPGD inh	ALDH1A1 inh	HttQ103 aggreg	LMNA splice mod
COc1ccc(C(=O)NC2CC(C)(C)Cc3occc32)cc1 (configuration not stated)	i	i[10 µM]	i	?	i	i
Cc1ccc(S(=O)(=O)N(C(=O)c2ccncc2)c2ccc(OC(=O)c3ccncc3)cc2)c(C)c1	i	i[10 µM]	28.2µM	i	i	i
O=C1C2C3C=CC(CNS(=O)(=O)c4ccccc4)(O3)C2C(=O)N1c1ccc(Cl)cc1 (configuration not stated)	i	i[10 µM]	22µM	0.63µM	i	i
O=C(COC(=O)c1cnccn1)c1ccc2c(c1)CCCC2	i	i[10 µM]	i	28µM	i	i
CC1CN(C(=O)Nc2ccc(Br)cc2Cl)CC(C)O1 (configuration not stated)	i	i	nt	i	?	i
O=[N+]([O-])c1cccc(C(=S)N2CCN(c3ccccc3)CC2)c1	i	?	22.4µM	15.8µM	i	?
Cc1cccc(N2CCN(C3=NC(=O)C(=C4CCCCC4)S3)CC2)c1	i	i[10 µM]	i	6.3µM	?	?
Cc1ccc(O)c(C2=NCCNC(C(F)(F)C(F)F)=C2)c1	i	i	i	i	?	i
O=C(C1CCCCC1)N(Cc1cccnc1)c1nc2c(F)cc(F)cc2s1	nt	nt	nt	nt	nt	i
COc1ccccc1Nc1ncc(C(=O)N2CCN(Cc3ccc(OC)c(OC)c3OC)CC2)c2ccccc12	?	i	nt	i	i	nt
Cc1cc(C)cc(OCC(=O)N2Cc3ccccc3CC2C(=O)O)c1 (configuration not stated)	i	i	nt	i	i	i
COc1ccc(Br)cc1CNC(=O)C1CCN(S(=O)(=O)N2CCCCC2)CC1	i	i[0.074 µM]	i	12.6µM	i	i[0.0737 µM]
O=C(CCCCCN1C(=O)c2cccc3cccc(c23)C1=O)NO	nt	nt	i	?	nt	nt
CC1CCN(C(=S)c2cn(Cc3ccccc3F)c3ccccc23)CC1	i	i	i	14µM	16µM	?
COc1ccccc1N1CC(C(=O)Nc2cccc(C(=O)O)c2)CC1=O (configuration not stated)	i	i[0.074 µM]	i	?	i	i
Oc1cc2c(cc1O)C1c3ccc(O)c(O)c3OCC1(O)C2 (configuration not stated)	0.71µM	i	1.1µM	11µM!	i[9.22 µM]	nt
CS(=O)(=O)c1ccc2nc(NC(=O)CN3C(=O)C4CC=CCC4C3=O)sc2c1 (configuration not stated)	i	i	nt	12.6µM	i	i
COc1ccc(-c2cc(=O)n(CCC#N)[nH]2)cc1	1.78µM	i[10 µM]	i	i	?	i
CCc1cc2c(nc1CC)CCN(CC/C(C)=N/OC[C@H]1O[C@H](c3ccccc3)C=C[C@@H]1Oc1ccc(OC)cc1)C2	35.5µM	i[10 µM]	i	i[13.5 µM]	?	?
CCCN(CC1CC1)C(=O)CSc1nnc(-c2ccco2)n1N	i	?	nt	32µM	i	nt
CC[C@@H]1O[C@]2(C=C[C@@H]1C)C[C@H]1C[C@H](CC=C(C)[C@@H](O[C@@H]3C[C@H](OC)[C@H](O[C@@H]4C[C@H](OC)[C@H](O)[C@H](C)O4)[C@H](C)O3)[C@@H](C)C=CC=C3CO[C@@H]4[C@@H](O)C(C)=C[C@@H](C(=O)O1)[C@]34O)O2	i	i	i	i	nt	?
COC(=O)[C@@H]1CC[C@H](C)[C@@H](c2ccc(C)cc2)N1C(=O)c1ccc(/C=N/O[C@@H](C)c2cn([C@H](CO)Cc3ccccc3)nn2)cc1	i	nt	i	i	?	?
CCCCCCCC1=CC2=C(Cl)C(=O)C(C)(OC(C)=O)C(=O)C2=CN1C (configuration not stated)	i	i	i	i	nt	nt
Cc1cc([N+](=O)[O-])nn1CC(=O)N/N=C/c1ccc(O)cc1O	13µM	i[10 µM]	nt	nt	i[9.22 µM]	nt
C=CCNC(=O)c1ccc2c(=O)n(CCCN3CCCC3=O)c(=S)[nH]c2c1	i	i	nt	3.2µM	i	nt
SMILES	KDM4E inh	HTT ATP protect	HPGD inh	ALDH1A1 inh	HttQ103 aggreg	LMNA splice mod
COc1ccc(Cc2nnc(-c3cccc(C)c3)o2)cc1OC	i	i	18µM	i	i	?
CCOc1ccc(-c2c(C)nn3c(C)c(C(=O)NCc4cccc(OC)c4)cnc23)cc1OCC	nt	nt	nt	nt	nt	i
CCN(CC)S(=O)(=O)c1ccc2oc(C(=O)N3CCc4ccccc4C3)c(C)c2c1	i	i[10 µM]	28.2µM	?	?	?
O=C(CCCC(=O)NCc1ccc(F)cc1)NCc1ccc(F)cc1	i	i[10 µM]	nt	i	i[9.22 µM]	?
COc1ccc(C)cc1NS(=O)(=O)c1ccc(NS(=O)(=O)c2ccc(NC(C)=O)cc2)cc1	i	i[10 µM]	i	22.4µM	i	i
COc1cccc(-c2oc3ccccc3c(=O)c2O)c1	?	i[1.9 µM]	?	i	nt	nt
Cc1ccc(-c2nc(NC(=O)CSc3cc(C)c4ccccc4n3)ns2)cc1	i	nt	13µM	i	i	i
COC(=O)CCCn1c(C)cc(C(=O)CCl)c1C	i	i	nt	0.501µM	i	i[9.22 µM]
O=C(Cn1nc2ccccc2n1)N/N=C/c1cc([N+](=O)[O-])ccc1O	i	nt	nt	?	?	nt
CCCCC1=CC2=CC(=O)C(C)(OC(=O)CC)C(=O)C2=CN1CCCCO (configuration not stated)	13µM!	i[10 µM]	i	i[13.5 µM]	i[9.22 µM]	i[9.22 µM]
O=c1c([N+](=O)[O-])c(NCCN2CCCCCC2)c2ccccc2n1-c1ccccc1	i	i[10 µM]	i	4µM	i	i
CC(C)CCNC(=O)CN1N=C(c2ccc(Cl)cc2)CCC1=O	nt	nt	nt	nt	nt	i
COc1ccc(/C=C/C(=O)OCCC(C)C)cc1	nt	i	i	i	i	?
Cc1c(NC(=S)N/C(=N/S(=O)(=O)c2ccc(Cl)cc2)c2ccccc2)c(=O)n(-c2ccccc2)n1C	i	i[10 µM]	nt	8.91µM	i[9.22 µM]	nt
C/C(=C\C1CCCCC1)C(NC(=O)c1cccnc1)c1ccc(-c2ccccc2)cc1 (configuration not stated)	i	i	i	i	nt	nt
O=C(Nc1cccc(Cl)c1N1CCCC1)c1cccc(-c2cc3ccccc3oc2=O)c1	?	i	i	i	i	i
COc1ccc(NS(=O)(=O)c2nnc(NC(=O)c3ccccc3F)s2)cc1	nt	nt	nt	nt	nt	i
NC(=O)c1ccc(-n2nnnc2SCc2ccc(F)cc2)cc1	i	i[1.9 µM]	i	i	i	i
COC1C(O)C(CO)OC1n1cnc2c(=O)[nH]c(N)nc21 (configuration not stated)	i	nt	i	i	nt	i
COc1cc(C(=S)N2CCOCC2)ccc1OS(=O)(=O)c1ccccc1[N+](=O)[O-]	i	i[10 µM]	?	?	i	?
Cc1nc(N2CCOCC2)c2c(C(=O)NCc3ccc(Cl)cc3)c(C)oc2n1	nt	nt	nt	nt	nt	i
CCOc1ccc(Cc2onc3c2C(=O)CC(C)(C)C3)cc1OCC	i	i	nt	8.9µM	i	i
O=C(O)C1=C[C@H](c2ccc(Br)cc2)C[C@H](OCc2ccc(CO)cc2)O1	i	i[10 µM]	nt	?	i[9.22 µM]	nt
CC(C)CO/N=C1/C[C@@H](O)[C@@H](O)[C@@H]2[C@@H]3C(=O)N(c4cccc(Oc5ccccc5)c4)C(=O)[C@H]3CC[C@@H]12	nt	i[10 µM]	nt	i[13.5 µM]	nt	nt
CC(=O)Nc1nnc(SCc2cc(=O)c3cc(C)ccc3[nH]2)s1	nt	nt	nt	nt	nt	i
COc1cccc(-c2cn3c(n2)sc2cc(C(=O)NCc4cccs4)ccc23)c1	nt	nt	nt	nt	nt	i

High-throughput results (PubChem)
